# From article PMC7862700, “An all-to-all approach to the identification of sequence-specific readers for epigenetic DNA modifications on cytosine”
# Experiments:
# Test in all cases: DAPPL (digital affinity profiling via proximity ligation, sequencing); 10 mM Tris-HCl pH 7.5, 50 mM NaCl, 1 mM DTT, 4% glycerol, room temperature, 30 min; GST-TFs on glutathione beads, 16-mer random dsDNA library, 0.1% formaldehyde crosslink after washing; high values mean tight binding
# FLI1 = biological target: T1, FLI1 (Homo sapiens, UniProt Q01543 1-452); details: protein: recombinant; tags: N-terminal GST; dsDNA, one strand shown
# T1 sequence: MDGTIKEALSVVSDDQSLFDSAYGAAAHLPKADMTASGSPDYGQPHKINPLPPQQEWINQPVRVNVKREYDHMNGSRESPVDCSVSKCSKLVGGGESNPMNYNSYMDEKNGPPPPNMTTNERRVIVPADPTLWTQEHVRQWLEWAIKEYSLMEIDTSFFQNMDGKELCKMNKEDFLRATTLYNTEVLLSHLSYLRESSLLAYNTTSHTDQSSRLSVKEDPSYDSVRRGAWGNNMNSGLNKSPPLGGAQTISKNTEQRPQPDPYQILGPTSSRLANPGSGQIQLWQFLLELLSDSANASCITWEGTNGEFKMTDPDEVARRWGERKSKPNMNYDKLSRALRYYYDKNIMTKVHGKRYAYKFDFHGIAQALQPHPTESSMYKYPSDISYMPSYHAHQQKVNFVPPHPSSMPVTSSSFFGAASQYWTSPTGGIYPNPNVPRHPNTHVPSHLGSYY
# Procedure, shortened: (§1)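 Beads coated with glutathione captured GST-fused human transcription factors that had been expressed in yeast, and the factors were then given DNA barcodes and pooled with a tag-only sample. The pools were incubated with 200 nmole of a random double-stranded 16-mer DNA library in Tris/NaCl/DTT/glycerol buffer for 30 min at room temperature, washed, crosslinked with 0.1% formaldehyde and proximity-ligated with BsaI/T4 ligase at 37 °C for 1 h. PCR amplification and Illumina NextSeq500 sequencing came last. Binding signal is each hexamer's read frequency for a factor divided by its frequency for the tag-only sample.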
# ELK1 = biological target: T2, ELK1 (Homo sapiens, UniProt P19419 1-428); details: protein: recombinant; tags: N-terminal GST; dsDNA, one strand shown
# T2 sequence: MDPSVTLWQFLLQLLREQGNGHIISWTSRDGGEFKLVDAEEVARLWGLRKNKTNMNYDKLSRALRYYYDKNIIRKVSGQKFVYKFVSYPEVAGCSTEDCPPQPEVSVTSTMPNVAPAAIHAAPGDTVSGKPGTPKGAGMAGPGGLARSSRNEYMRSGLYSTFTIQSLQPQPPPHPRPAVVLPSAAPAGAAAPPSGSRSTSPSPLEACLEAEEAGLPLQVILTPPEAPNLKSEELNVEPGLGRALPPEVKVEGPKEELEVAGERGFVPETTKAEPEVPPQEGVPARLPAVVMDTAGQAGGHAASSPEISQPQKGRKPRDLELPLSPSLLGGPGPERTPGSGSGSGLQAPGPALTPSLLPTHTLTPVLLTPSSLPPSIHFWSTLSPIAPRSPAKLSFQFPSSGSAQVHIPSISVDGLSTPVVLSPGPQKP
# Procedure, shortened: as §1
# GABPA = biological target: T3, GABPA (Homo sapiens, UniProt Q06546 1-454); details: protein: recombinant; tags: N-terminal GST; dsDNA, one strand shown
# T3 sequence: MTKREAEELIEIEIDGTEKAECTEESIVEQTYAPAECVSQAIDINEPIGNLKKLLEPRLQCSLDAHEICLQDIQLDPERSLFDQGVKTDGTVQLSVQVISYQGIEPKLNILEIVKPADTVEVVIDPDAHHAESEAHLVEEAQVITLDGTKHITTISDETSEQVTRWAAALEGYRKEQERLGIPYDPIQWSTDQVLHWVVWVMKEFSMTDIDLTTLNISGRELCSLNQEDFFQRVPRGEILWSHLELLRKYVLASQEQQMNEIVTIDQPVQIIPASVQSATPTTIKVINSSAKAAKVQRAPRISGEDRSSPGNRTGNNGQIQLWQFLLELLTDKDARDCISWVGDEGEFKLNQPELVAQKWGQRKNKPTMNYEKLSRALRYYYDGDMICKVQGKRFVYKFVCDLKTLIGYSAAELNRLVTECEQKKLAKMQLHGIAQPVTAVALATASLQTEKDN
# Procedure, shortened: as §1
# ERG = biological target: T4, ERG (Homo sapiens, UniProt P11308 1-479); details: protein: recombinant; tags: N-terminal GST; dsDNA, one strand shown
# T4 sequence: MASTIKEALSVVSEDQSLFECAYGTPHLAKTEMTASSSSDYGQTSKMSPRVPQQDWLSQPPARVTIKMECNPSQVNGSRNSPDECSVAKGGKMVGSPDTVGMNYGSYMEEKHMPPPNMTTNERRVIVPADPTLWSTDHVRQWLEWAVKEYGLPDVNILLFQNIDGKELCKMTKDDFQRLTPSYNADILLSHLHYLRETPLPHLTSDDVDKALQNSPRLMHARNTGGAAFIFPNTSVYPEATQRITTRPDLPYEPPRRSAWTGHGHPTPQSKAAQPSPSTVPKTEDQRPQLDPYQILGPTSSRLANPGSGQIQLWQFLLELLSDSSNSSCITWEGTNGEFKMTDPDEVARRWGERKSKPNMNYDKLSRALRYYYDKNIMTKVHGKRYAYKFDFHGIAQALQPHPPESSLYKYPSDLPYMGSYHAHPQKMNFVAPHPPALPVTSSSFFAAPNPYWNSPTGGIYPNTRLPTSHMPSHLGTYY
# Procedure, shortened: as §1
# ELF1 = ELF1 (Homo sapiens, UniProt P32519 1-619); details: protein: recombinant; tags: N-terminal GST; dsDNA, one strand shown
# Procedure, shortened: as §1
# EHF = biological target: T5, EHF (Homo sapiens, UniProt Q9NZC4 1-300); details: protein: recombinant; tags: N-terminal GST; dsDNA, one strand shown
# T5 sequence: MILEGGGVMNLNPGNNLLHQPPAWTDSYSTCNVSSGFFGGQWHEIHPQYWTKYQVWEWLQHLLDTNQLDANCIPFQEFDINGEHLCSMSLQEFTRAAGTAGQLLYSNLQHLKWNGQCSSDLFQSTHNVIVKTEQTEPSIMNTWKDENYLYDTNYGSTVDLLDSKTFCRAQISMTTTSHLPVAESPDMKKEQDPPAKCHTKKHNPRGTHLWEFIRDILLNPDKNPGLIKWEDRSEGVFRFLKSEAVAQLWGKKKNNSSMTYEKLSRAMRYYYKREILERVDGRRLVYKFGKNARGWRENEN
# Procedure, shortened: as §1
# SPI1 = SPI1 (Homo sapiens, UniProt P17947 1-270); details: protein: recombinant; tags: N-terminal GST; dsDNA, one strand shown
# Procedure, shortened: as §1
# SPIB = SPIB (Homo sapiens, UniProt Q01892 1-262); details: protein: recombinant; tags: N-terminal GST; dsDNA, one strand shown
# Procedure, shortened: as §1
# ELK3 = biological target: T6, ELK3 (Homo sapiens, UniProt P41970 1-407); details: protein: recombinant; tags: N-terminal GST; dsDNA, one strand shown
# T6 sequence: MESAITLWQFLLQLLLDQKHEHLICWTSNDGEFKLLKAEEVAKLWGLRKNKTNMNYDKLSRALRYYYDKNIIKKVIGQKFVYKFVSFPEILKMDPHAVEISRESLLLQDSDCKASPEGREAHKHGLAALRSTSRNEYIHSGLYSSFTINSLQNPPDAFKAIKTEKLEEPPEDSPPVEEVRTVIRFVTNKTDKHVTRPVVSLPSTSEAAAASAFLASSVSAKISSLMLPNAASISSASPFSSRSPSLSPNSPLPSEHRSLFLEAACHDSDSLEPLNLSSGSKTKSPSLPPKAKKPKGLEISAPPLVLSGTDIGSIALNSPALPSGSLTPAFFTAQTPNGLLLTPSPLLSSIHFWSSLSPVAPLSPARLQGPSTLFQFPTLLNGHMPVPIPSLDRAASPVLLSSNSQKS
# Procedure, shortened: as §1
# FEV = biological target: T7, FEV (Homo sapiens, UniProt Q99581 1-238); details: protein: recombinant; tags: N-terminal GST; dsDNA, one strand shown
# T7 sequence: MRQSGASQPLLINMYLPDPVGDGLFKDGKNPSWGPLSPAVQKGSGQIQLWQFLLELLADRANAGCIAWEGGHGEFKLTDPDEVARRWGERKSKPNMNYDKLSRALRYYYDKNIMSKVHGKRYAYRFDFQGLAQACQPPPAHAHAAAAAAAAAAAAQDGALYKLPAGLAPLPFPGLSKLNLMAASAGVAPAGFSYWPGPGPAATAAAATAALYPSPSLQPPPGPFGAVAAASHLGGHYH
# Procedure, shortened: as §1
# ETV5 = ETV5 (Homo sapiens, UniProt P41161 1-510); details: protein: recombinant; tags: N-terminal GST; dsDNA, one strand shown
# Procedure, shortened: as §1
# HSF1 = HSF1 (Homo sapiens, UniProt Q00613 1-529); details: protein: recombinant; tags: N-terminal GST; chain copies: 3; dsDNA, one strand shown
# Procedure, shortened: as §1
# SPIC = biological target: T8, SPIC (Homo sapiens, UniProt Q8N5J4 1-248); details: protein: recombinant; tags: N-terminal GST; dsDNA, one strand shown
# T8 sequence: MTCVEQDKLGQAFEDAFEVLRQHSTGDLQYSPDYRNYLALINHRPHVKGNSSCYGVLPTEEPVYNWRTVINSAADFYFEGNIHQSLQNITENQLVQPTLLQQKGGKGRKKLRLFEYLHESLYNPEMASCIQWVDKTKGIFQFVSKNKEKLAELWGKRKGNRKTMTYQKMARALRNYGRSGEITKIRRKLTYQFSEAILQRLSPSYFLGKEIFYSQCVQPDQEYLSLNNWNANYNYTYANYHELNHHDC
# Procedure, shortened: as §1
# ELF4 = ELF4 (Homo sapiens, UniProt Q99607 1-663); details: protein: recombinant; tags: N-terminal GST; dsDNA, one strand shown
# Procedure, shortened: as §1
# ELK4 = biological target: T9, ELK4 (Homo sapiens, UniProt P28324-2 1-405); details: protein: recombinant; tags: N-terminal GST; dsDNA, one strand shown
# T9 sequence: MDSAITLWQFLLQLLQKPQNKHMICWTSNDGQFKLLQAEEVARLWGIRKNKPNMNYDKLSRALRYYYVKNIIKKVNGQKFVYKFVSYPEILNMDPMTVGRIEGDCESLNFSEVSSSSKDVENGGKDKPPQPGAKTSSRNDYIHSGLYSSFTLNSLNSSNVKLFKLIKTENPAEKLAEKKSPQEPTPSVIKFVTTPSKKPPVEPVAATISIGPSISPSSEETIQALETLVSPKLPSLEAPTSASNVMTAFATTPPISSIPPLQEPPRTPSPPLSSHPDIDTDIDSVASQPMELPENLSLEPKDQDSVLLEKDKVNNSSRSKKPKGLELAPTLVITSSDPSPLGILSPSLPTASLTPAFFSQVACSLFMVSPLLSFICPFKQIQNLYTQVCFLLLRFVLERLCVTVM
# Procedure, shortened: as §1
# ETV2 = biological target: T10, ETV2 (Homo sapiens, UniProt O00321 1-342); details: protein: recombinant; tags: N-terminal GST; dsDNA, one strand shown
# T10 sequence: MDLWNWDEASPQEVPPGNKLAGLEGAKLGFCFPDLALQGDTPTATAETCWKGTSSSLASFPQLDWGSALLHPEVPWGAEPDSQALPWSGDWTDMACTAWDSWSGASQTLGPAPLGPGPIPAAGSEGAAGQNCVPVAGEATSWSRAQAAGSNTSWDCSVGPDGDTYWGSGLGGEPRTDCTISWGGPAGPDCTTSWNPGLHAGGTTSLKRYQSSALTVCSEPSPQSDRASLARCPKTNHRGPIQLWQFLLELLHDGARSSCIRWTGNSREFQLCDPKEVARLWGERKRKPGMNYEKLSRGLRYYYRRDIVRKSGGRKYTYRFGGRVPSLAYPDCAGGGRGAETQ
# Procedure, shortened: as §1
# ELF3 = biological target: T11, ELF3 (Homo sapiens, UniProt P78545 1-371); details: protein: recombinant; tags: N-terminal GST; dsDNA, one strand shown
# T11 sequence: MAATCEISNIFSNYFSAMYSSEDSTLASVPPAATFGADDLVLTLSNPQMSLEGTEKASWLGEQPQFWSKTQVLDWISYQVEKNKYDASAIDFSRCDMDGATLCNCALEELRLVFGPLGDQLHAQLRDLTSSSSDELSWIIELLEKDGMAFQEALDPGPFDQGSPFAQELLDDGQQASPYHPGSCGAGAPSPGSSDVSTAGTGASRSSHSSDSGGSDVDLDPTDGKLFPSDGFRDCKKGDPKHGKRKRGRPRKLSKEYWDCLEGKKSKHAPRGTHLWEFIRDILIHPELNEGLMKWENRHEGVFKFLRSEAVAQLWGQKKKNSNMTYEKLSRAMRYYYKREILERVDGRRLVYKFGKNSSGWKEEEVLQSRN
# Procedure, shortened: as §1
# CRX = CRX (Homo sapiens, UniProt O43186 1-299); details: protein: recombinant; tags: N-terminal GST; dsDNA, one strand shown
# Procedure, shortened: as §1
# ETV1 = ETV1 (Homo sapiens, UniProt P50549 1-477); details: protein: recombinant; tags: N-terminal GST; dsDNA, one strand shown
# Procedure, shortened: as §1
# Chain of ETV1 (P50549 whole entry): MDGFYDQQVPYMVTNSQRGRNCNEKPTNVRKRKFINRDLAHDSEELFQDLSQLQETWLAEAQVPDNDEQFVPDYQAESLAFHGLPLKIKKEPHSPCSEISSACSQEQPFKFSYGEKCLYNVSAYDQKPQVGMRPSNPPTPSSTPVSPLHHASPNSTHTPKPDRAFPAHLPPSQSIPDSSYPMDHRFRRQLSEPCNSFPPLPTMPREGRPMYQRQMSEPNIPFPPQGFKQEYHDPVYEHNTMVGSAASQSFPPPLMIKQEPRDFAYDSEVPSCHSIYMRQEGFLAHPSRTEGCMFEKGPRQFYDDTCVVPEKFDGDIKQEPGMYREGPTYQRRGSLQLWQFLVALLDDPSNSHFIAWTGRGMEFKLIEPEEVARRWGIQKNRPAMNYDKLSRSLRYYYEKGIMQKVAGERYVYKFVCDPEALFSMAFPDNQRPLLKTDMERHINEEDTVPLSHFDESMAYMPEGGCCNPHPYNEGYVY
# Chain of SPIB (Q01892 whole entry): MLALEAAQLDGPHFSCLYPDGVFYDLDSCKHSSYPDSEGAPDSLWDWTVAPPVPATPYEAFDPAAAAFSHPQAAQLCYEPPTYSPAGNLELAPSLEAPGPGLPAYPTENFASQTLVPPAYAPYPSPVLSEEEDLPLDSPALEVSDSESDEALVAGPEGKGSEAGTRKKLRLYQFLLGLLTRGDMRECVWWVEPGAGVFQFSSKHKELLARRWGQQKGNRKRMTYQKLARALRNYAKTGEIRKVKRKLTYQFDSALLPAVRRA
# Chain of ELF4 (Q99607 whole entry): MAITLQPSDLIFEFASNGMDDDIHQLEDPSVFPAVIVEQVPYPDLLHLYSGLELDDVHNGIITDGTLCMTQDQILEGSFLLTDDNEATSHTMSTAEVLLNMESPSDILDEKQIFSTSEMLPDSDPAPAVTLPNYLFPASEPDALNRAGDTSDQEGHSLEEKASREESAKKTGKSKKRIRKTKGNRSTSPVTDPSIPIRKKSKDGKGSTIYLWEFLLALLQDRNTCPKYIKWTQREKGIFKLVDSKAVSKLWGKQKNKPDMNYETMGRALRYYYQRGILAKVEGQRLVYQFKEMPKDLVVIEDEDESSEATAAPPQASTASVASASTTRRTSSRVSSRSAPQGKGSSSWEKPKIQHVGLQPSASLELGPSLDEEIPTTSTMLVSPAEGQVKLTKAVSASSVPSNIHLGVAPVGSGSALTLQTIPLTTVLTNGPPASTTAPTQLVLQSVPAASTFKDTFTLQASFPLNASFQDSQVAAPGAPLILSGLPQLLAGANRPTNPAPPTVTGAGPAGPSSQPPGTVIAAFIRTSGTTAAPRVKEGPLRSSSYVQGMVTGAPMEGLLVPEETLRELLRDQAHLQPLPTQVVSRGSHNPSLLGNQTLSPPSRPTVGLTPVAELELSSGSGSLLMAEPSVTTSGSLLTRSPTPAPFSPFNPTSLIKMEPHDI
# Chain of HSF1 (Q00613 whole entry): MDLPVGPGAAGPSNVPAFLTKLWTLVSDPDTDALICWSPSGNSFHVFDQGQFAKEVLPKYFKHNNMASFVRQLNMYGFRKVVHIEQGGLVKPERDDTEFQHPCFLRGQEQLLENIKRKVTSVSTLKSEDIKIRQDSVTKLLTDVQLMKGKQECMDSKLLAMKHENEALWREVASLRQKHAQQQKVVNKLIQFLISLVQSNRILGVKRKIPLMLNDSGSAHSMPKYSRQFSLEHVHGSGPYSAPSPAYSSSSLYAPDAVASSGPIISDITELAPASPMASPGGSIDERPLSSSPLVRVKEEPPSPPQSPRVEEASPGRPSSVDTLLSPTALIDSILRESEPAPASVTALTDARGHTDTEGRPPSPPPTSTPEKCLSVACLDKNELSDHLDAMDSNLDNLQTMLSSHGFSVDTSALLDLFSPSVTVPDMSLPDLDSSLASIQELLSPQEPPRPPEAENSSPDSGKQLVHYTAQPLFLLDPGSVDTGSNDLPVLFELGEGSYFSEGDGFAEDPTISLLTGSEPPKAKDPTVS
# Chain of ETV5 (P41161 whole entry): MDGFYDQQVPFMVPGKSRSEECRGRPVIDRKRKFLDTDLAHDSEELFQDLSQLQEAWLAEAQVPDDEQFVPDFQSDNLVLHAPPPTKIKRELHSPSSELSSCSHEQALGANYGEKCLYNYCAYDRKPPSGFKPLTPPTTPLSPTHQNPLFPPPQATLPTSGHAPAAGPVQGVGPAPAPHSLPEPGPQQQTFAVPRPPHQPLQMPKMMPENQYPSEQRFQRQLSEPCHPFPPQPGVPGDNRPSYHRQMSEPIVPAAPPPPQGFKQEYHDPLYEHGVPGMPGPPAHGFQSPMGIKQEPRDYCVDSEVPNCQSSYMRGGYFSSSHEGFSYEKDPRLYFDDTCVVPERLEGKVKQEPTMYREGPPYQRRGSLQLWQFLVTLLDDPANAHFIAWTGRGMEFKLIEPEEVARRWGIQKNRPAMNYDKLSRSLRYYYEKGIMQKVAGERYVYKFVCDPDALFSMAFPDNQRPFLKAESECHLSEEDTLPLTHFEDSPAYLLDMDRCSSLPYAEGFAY
# Chain of ELF1 (P32519 whole entry): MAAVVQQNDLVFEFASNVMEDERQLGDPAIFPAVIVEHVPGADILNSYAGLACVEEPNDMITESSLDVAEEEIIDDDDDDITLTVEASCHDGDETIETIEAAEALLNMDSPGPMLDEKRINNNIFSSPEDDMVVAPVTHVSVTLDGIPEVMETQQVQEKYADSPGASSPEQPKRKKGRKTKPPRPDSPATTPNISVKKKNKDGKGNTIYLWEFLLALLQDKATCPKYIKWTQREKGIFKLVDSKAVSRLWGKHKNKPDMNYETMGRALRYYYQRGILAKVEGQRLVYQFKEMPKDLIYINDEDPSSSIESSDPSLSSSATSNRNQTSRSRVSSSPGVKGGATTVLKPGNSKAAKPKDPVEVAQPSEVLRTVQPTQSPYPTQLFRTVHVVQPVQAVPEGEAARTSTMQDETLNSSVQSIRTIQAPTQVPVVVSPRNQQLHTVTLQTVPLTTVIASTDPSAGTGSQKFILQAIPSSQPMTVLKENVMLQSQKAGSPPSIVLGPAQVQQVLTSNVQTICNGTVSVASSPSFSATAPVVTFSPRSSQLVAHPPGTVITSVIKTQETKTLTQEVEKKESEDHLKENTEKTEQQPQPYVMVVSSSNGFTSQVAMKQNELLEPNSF
# Chain of CRX (O43186 whole entry): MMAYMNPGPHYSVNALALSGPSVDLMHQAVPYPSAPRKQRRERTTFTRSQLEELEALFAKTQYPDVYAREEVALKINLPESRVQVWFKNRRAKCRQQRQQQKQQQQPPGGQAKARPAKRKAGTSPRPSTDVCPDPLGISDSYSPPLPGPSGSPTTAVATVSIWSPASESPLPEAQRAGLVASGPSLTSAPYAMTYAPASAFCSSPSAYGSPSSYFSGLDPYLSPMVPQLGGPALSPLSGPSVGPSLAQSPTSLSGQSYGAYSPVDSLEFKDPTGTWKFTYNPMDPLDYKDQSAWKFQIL
sequence,measurement,setting,value
TACATG,binding signal,FLI1,"1.24 fold enrichment (6-mer frequency, TF over GST control)"
same,binding signal,ELK1,"1.09 fold enrichment (6-mer frequency, TF over GST control)"
same,binding signal,GABPA,"1.14 fold enrichment (6-mer frequency, TF over GST control)"
same,binding signal,ERG,"1.2 fold enrichment (6-mer frequency, TF over GST control)"
same,binding signal,ELF1,"1.27 fold enrichment (6-mer frequency, TF over GST control)"
same,binding signal,EHF,"1.18 fold enrichment (6-mer frequency, TF over GST control)"
same,binding signal,SPI1,"1.26 fold enrichment (6-mer frequency, TF over GST control)"
same,binding signal,SPIB,"1.16 fold enrichment (6-mer frequency, TF over GST control)"
same,binding signal,ELK3,"1.3 fold enrichment (6-mer frequency, TF over GST control)"
same,binding signal,FEV,"1.12 fold enrichment (6-mer frequency, TF over GST control)"
same,binding signal,ETV5,"1.26 fold enrichment (6-mer frequency, TF over GST control)"
same,binding signal,HSF1,"1.08 fold enrichment (6-mer frequency, TF over GST control)"
same,binding signal,SPIC,"1.17 fold enrichment (6-mer frequency, TF over GST control)"
same,binding signal,ELF4,"1.29 fold enrichment (6-mer frequency, TF over GST control)"
same,binding signal,ELK4,"1.24 fold enrichment (6-mer frequency, TF over GST control)"
same,binding signal,ETV2,"1.24 fold enrichment (6-mer frequency, TF over GST control)"
same,binding signal,ELF3,"1.28 fold enrichment (6-mer frequency, TF over GST control)"
same,binding signal,CRX,"1.09 fold enrichment (6-mer frequency, TF over GST control)"
same,binding signal,ETV1,"1.21 fold enrichment (6-mer frequency, TF over GST control)"
